Test results published in PubChem BioAssay (Tox21).
Where “and” joins values, the source holds several entries; their conditions need not be identical. Identical values can stand only once. Records with an inconclusive call do not appear. More than one record can exist for a structure, and the calls need not agree. Calls of active or inactive are those of the source. Unless noted, calls come from the whole dose curve.

Experiments:
[1] = Nuclear factor erythroid 2-related factor 2/antioxidant responsive element (Nrf2/ARE) small molecule agonists: qHTS cell viability counter screen in human keratinocytes (AID 1919968; active = well fitted curve in the direction sought with a large enough effect in the repeat runs; an effect the other way counts as inactive or inconclusive; note: nearly all actives have a fitted effect of over 55% in size; note: potency is the fitted concentration of half-maximal effect)
Procedure, shortened: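 In human HaCaT keratinocytes stably expressing an ARE-driven luciferase, compound exposure lasted 23 h at 37 C under 5% CO2. Viable cells are quantified with a protease-based fluorogenic reagent (CellTiter-Fluor) read 1 h after addition.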

[2] = Nuclear factor erythroid 2-related factor 2/antioxidant responsive element (Nrf2/ARE) small molecule agonists: luciferase reporter gene qHTS assay in human keratinocytes (AID 1919969); note: nearly all actives have a fitted effect of over 35% in size; note: potency is the fitted concentration of half-maximal effect
[3] = molecular target: Gonadotropin-releasing hormone receptor (Homo sapiens) (UniProt P30968); test: Human gonadotropin-releasing hormone receptor (GnRHR) small molecule agonists, calcium flux assay in GnRHR-HEK293 cells (AID 1920063); note: nearly all actives have a fitted effect of over 35% in size
Sequence of Gonadotropin-releasing hormone receptor (Homo sapiens) (P30968 whole entry, looked up): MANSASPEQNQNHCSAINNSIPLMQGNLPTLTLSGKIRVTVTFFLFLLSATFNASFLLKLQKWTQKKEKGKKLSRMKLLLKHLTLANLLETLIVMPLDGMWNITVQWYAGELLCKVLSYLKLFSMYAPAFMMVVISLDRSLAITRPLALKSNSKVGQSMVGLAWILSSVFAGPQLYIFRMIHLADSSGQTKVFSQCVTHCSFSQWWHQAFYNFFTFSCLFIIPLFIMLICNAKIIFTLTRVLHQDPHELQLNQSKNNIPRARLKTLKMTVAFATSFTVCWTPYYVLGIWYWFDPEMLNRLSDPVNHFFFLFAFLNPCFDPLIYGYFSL
Procedure, shortened: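 Intracellular calcium rise is the read-out: engineered human GnRHR HEK293 cells, dye-loaded, are exposed to DMSO-dissolved compounds and fluorescence at Ex/Em 480/540 is tracked for 3 min.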

[4] = molecular target: KiSS-1 receptor (Homo sapiens) (UniProt Q969F8); test: Human kisspeptin (KISS1R) small molecule agonists, calcium flux assay in KISS1R-HEK293 cells (AID 1920064; active = well fitted curve in the direction sought with a large enough effect in the repeat runs; an effect the other way counts as inactive or inconclusive)
Sequence of KiSS-1 receptor (Homo sapiens) (Q969F8 whole entry, looked up): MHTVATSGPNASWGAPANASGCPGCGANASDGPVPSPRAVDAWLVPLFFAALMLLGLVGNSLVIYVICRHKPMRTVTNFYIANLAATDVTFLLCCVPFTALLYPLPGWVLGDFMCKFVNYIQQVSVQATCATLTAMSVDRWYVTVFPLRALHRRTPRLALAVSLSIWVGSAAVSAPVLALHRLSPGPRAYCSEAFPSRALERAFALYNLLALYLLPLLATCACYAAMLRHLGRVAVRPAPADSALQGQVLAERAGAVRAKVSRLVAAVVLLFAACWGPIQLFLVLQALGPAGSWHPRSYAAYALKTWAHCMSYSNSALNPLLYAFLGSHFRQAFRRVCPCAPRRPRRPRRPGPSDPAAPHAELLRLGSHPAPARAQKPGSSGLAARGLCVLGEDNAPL
Procedure, shortened: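 Concentration-response testing used 15 concentrations in triplicate on human KISS1R-expressing HEK293 cells. Calcium-dependent fluorescence (Ex/Em 480/540) was followed kinetically for 3 min after compound transfer.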

[5] = G protein-coupled receptor (GPCR) small molecule agonists, calcium flux assay: HEK293 wild type cell line counter screen (AID 1920065)
Procedure, shortened: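 Fluorescence intensity signals activation. After overnight (18 h) culture and a 1 h calcium dye load at 37 C, compounds are added by pin tool and the plate read at 480/540 nm for 3 min in 1 s steps.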

[6] = p53 small molecule agonists, cell-based qHTS assay with human liver microsomes (AID 1963577)
Procedure, shortened: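 p53RE-bla cells, 4,000/well, compound added after 5 h, with human liver microsomes 0.5 mg/mL and NADPH 0.5 mg/mL final; 16 h at 37 C, then LiveBLAzer 2 h RT, fluorescence.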

[7] = p53 small molecule agonists, cell-based qHTS assay with rat liver microsomes (AID 1963578)
Procedure, shortened: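 p53RE-bla cells, 4,000/well, pre-incubated 5 h, then given compounds plus rat liver microsomes (0.5 mg/mL final) and NADPH (0.5 mg/mL final). Incubation 16 h at 37 C; beta-lactamase reporter read by LiveBLAzer fluorescence after 2 h at room temperature.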

[8] = p53 small molecule agonists, cell-based qHTS assay with human liver microsomes: qHTS cell viability counter screen (AID 1963579); note: nearly all actives have a fitted effect of over 45% in size; note: potency is the fitted concentration of half-maximal effect
Procedure, shortened: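 p53RE-bla cells, 4,000/well, dosed 5 hours after plating, with human liver microsomes (0.5 mg/mL final) plus NADPH (0.5 mg/mL final), 16 hours at 37 C. Viability read as CellTiter-Glo luminescence after 30 min at room temperature.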

[9] = p53 small molecule agonists, cell-based qHTS assay: qHTS cell viability counter screen (AID 1963581); note: nearly all actives have a fitted effect of over 45% in size; note: potency is the fitted concentration of half-maximal effect
Procedure, shortened: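 Luminescence from CellTiter-Glo, reflecting ATP content, serves as the cytotoxicity measure; it is taken after the 2 h reporter substrate step in HCT-116 p53RE-bla cells dosed for 16 h at 37 C.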

[10] = p53 small molecule agonists, cell-based qHTS assay (AID 1963582; active = well fitted activation curve with a large enough effect in the signal ratio in the repeat runs, not every such curve was filed as active; the % refers to the signal ratio)
Procedure, shortened: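 After plating, p53RE-bla cells sat 5 h in the incubator; compounds or DMSO vehicle were pinned in; a 16 h incubation at 37 C followed; FRET substrate was added and, 2 h later at RT, fluorescence was measured.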

[11] = molecular target: 5-hydroxytryptamine receptor 2A (Homo sapiens) (UniProt P28223); test: 5-hydroxytryptamine receptor 2A (HTR2A) small molecule antagonists, cell-based qHTS assay (AID 1963586); note: nearly all actives have a fitted effect of over 45% in size; note: potency is the fitted concentration of half-maximal effect
Sequence of 5-hydroxytryptamine receptor 2A (Homo sapiens) (P28223 whole entry, looked up): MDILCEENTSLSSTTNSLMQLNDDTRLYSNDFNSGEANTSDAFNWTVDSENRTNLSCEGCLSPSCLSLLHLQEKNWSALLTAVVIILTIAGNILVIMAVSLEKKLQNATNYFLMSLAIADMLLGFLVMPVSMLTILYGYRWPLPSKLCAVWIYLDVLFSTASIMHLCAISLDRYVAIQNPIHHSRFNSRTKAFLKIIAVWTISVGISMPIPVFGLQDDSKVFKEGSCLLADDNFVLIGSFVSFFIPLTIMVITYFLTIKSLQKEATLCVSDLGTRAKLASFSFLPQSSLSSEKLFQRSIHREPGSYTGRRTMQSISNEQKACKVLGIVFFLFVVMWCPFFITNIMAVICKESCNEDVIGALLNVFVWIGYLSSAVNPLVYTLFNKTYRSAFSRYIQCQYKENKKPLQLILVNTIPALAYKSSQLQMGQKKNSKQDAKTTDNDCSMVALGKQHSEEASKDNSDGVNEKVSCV
Procedure, shortened: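 CHO cells stably expressing human HTR2A were plated for 18 h at 37 C, then loaded with calcium dye for 1 h. Compounds were preincubated 5 min at room temperature before DOI (4 nM solution) was added. Kinetic fluorescence was read for 3 min.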

[12] = molecular target: 5-hydroxytryptamine receptor 2A (Homo sapiens) (UniProt P28223); test: 5-hydroxytryptamine receptor 2A (HTR2A) small molecule agonists, cell-based qHTS assay (AID 1963587); note: nearly all actives have a fitted effect of over 30% in size
Procedure, shortened: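 CHO cells stably expressing human HTR2A, plated 18 h, loaded with calcium dye 1 h at 37 C. Agonist mode: compounds added and intracellular calcium fluorescence recorded kinetically for 2 min at 1 sec intervals.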

[13] = molecular target: Muscarinic acetylcholine receptor M1 (Homo sapiens) (UniProt P11229); test: Cholinergic receptor muscarinic 1 (CHRM1) small molecule agonists, cell-based qHTS assay (AID 1963589); note: nearly all actives have a fitted effect of over 35% in size
Sequence of Muscarinic acetylcholine receptor M1 (Homo sapiens) (P11229 whole entry, looked up): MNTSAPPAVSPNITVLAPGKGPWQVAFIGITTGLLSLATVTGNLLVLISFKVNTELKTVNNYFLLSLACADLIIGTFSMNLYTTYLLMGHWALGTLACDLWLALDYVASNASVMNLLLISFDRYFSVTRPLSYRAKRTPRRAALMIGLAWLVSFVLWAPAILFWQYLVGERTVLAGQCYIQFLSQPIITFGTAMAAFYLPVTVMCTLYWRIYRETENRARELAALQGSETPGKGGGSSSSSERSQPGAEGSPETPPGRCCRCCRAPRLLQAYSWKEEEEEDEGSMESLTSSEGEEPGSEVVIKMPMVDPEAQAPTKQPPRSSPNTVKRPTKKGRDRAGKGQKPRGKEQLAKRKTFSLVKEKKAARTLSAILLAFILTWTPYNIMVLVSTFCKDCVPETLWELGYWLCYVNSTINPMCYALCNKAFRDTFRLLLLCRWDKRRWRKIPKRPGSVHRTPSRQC
Procedure, shortened: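 Fluorescent calcium dye reports M1 activation in stably transfected CHO cells. Compounds, 15 concentrations, added after 1 h dye loading at 37 C; kinetic reading at 1 sec intervals.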

[14] = cAMP Responsive Elements (CRE) small molecule antagonists, cell-based qHTS assay (AID 1963591; active = well fitted inhibition curve with a large enough effect in the signal ratio in the repeat runs, not every such curve was filed as active; the % refers to the signal ratio)
Procedure, shortened: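 Stimulation used NKH477 at a final 0.25 uM for 3 h in compound-treated CRE-bla HEK293T cells, seeded 18 h beforehand. Reporter activity was measured with LiveBLAzer B/G FRET substrate after 2 h at room temperature.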

[15] = molecular target: Beta-2 adrenergic receptor (Homo sapiens) (UniProt P07550); test: Adrenergic beta2 receptor (ADRB2) small molecule antagonists, cell-based qHTS assay (AID 1963592); note: series mostly up to about 92 µM; nearly all actives have a fitted effect of over 50% in size
Sequence of Beta-2 adrenergic receptor (Homo sapiens) (P07550 whole entry, looked up): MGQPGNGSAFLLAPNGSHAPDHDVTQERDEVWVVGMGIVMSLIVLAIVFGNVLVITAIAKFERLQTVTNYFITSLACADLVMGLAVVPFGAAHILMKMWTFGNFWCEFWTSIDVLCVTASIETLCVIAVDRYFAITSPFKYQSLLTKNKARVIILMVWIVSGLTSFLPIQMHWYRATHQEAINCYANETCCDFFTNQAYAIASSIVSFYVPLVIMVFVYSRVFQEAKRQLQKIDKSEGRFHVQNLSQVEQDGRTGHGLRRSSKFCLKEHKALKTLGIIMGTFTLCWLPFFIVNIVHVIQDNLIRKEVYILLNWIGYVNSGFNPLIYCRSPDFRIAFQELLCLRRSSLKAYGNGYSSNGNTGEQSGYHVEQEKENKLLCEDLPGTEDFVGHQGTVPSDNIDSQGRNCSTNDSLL
Procedure, shortened: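 Assay format: CHO-ADRB2 cells, 18-20hr seeding at 37C/5% CO2, then compound plus 1nM isoproterenol agonist mix for 0.5hr RT. Homogeneous time-resolved fluorescence cAMP detection after 1hr, expressed as 665/615 nm ratio.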

[16] = molecular target: Beta-2 adrenergic receptor (Homo sapiens) (UniProt P07550); test: Adrenergic beta2 receptor (ADRB2) small molecule agonists, cell-based qHTS assay (AID 1963593);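 note: CHO cells stably overexpressing human ADRB2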
Procedure, shortened: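 CHO cells stably over-expressing ADRB2 were plated overnight at 37C, then dosed with compounds plus a stimulation mix containing 100uM IBMX and 25uM Ro-20-1724 for 0.5hr at room temperature. cAMP was measured by HTRF competition, 1hr.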

[17] = molecular target: D(2) dopamine receptor (Homo sapiens) (UniProt P14416); test: Dopamine D2 receptor (DRD2) small molecule agonists, cell-based qHTS assay (AID 1963594); note: nearly all actives have a fitted effect of over 35% in size
Sequence of D(2) dopamine receptor (Homo sapiens) (P14416 whole entry, looked up): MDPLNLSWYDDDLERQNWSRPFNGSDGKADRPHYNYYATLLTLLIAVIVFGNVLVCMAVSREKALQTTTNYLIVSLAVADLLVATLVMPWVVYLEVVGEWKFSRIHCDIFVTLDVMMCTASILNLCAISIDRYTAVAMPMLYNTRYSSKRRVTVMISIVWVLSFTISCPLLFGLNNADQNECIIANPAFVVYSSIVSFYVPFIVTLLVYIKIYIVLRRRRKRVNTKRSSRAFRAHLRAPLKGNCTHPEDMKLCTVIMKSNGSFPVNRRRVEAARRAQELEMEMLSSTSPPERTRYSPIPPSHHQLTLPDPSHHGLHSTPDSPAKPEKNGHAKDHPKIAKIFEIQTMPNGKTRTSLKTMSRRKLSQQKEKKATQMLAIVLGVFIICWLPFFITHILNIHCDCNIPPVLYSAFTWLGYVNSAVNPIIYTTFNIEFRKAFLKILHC
Procedure, shortened: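 HEK293 cells stably expressing human DRD2, pre-treated with PDE inhibitor Ro20-1724 (0.1 mM final) and compound 10 min at room temperature, then stimulated with NKH477 (200nM […]) for 30 min. cAMP read by HTRF (665/620 nm).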

[18] = molecular target: D(2) dopamine receptor (Homo sapiens) (UniProt P14416); test: Dopamine D2 receptor (DRD2) small molecule antagonists, cell-based qHTS assay (AID 1963595; active = well fitted inhibition curve with a large enough effect in the signal ratio in the repeat runs, with a control signal flat; the % refers to the signal ratio)
Procedure, shortened: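 Cells were plated and grown for 24 h at 37 °C. Ro20-1724 (0.1 mM final) went in first, then compound for 10 min. NKH477 (200 nM) with quinpirole (12 nM) followed for 30 min at RT, then HTRF detection reagents for 1 h.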

[19] = p53 small molecule agonists, cell-based qHTS assay with rat liver microsomes: qHTS cell viability counter screen (AID 1963580); note: nearly all actives have a fitted effect of over 45% in size
Procedure, shortened: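 After the beta-lactamase ratio was read, CellTiter-Glo was added to the same wells and luminescence measured at 30 min; cells had been treated 16 h at 37 C with compounds, rat liver microsomes and NADPH (0.5 mg/mL final each).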

[20] = cAMP Responsive Elements (CRE) small molecule agonists, cell-based qHTS assay (AID 1963590)
Procedure, shortened: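 Compound exposure lasted 3 h at 37 C/5% CO2 in CRE-bla HEK 293T cells grown in assay medium with 10% dialyzed FBS and 25 mM HEPES. Reporter signal came from LiveBLAzer B/G FRET substrate, 2 h, room temperature.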

Measured: Potency

CC(=O)C(C)C
not listed: [19] | [20]
inactive: all other assays above

OC[C@@H](O)[C@@H](O[C@@H]1O[C@H](CO)[C@H](O)[C@H](O)[C@H]1O)[C@H](O)[C@@H](O)CO
not listed: [9] | [10] | [16]
inactive: all other assays above

Cc1ccnc2c1NC(=O)c1cccnc1N2C1CC1
not listed: [9] | [11] | [12] | [13]
inactive: all other assays above

Cc1ccc(O)c(-n2nc3ccccc3n2)c1
active: [2] 60.6 µM and 27.3 µM and 5.96 µM
not listed: [8] | [18]
inactive: all other assays above

NC(=O)NC1NC(=O)NC1=O (centres undefined)
not listed: [8]
inactive: all other assays above

CCCc1cc(=O)[nH]c(=S)[nH]1
not listed: [9] | [11] | [12] | [13] | [14] | [19]
inactive: all other assays above

O=C(OCc1ccccc1)c1ccc(O)cc1
active: [2] 68.6 µM and 13.3 µM | [11] 33.4 µM
not listed: [8]
inactive: all other assays above

CC(C)OB(OC(C)C)OC(C)C
not listed: [11] | [18] | [19]
inactive: all other assays above

COC(=O)c1ccc(C)cc1
not listed: [16] | [19]
inactive: all other assays above

Nc1cc(Cl)c(-c2cc(Cl)c(N)cc2Cl)cc1Cl
active: [1] 27.3 µM and 48.6 µM | [8] 51.3 µM | [9] 32.4 µM | [11] 5.29 µM
3.06 µM (active) and inactive: [2]
not listed: [10] | [14] | [16] | [19] | [20]
inactive: all other assays above

COc1ccc([N+](=O)[O-])cc1N
not listed: [12] | [16] | [19]
inactive: all other assays above

COC(=O)c1cccnc1
not listed: [8] | [18]
inactive: all other assays above

ClC1=C(Cl)C(Cl)(Cl)C(Cl)=C1Cl
inactive and 61.1 µM (active): [2]
not listed: [9] | [12] | [16] | [19]
inactive: all other assays above

CCC(C)C=O (centres undefined)
not listed: [19]
inactive: all other assays above

Cc1cccc(Nc2cc(Cl)nc(SCC(=O)O)n2)c1C
not listed: [9] | [10] | [11] | [12] | [13] | [14] | [20]
inactive: all other assays above
